SRC3 inh = inhibitors of human steroid receptor coactivator 3 (SRC3) | HEK293 GAL4-SRC3 luciferase reporter, luminescence | inhibition, % at 3.6 µM | actives 0.17% (n = 360,000) | AID 588352;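 active means inhibition above a per-campaign cutoff, the mean of all compounds plus 3 SD, cut at about 60% in these data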;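 further: 0% = DMSO-treated cells and 100% = gossypol-treated cells at 36 µM; higher means less SRC3-driven luciferase light from the GAL4 reporter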
SRC2 inh = inhibits human steroid receptor coactivator 2 | AID 651957 | actives 0.17% (n = 370,000) | HEK293 GAL4-SRC2 luciferase reporter, luminescence | inhibition, % at 9 µM;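 active means inhibition above the mean inhibition of all tested compounds plus 3 SD, set per campaign, cut at about 52% in these data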;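 further: 0% = DMSO treated cells and 100% = cells given Gossypol at 36 µM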
NR5A2 inv ag = NR5A2 inverse agonism in reporter assay. O00482. HEK293T StAR-luciferase reporter, LRH-1 transfected, 24 h. inhibition, % at 3.6 µM. actives 0.13% (n = 360,000);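 active means inhibition above the mean inhibition of all tested compounds plus 3 SD, cut at about 73% in these data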;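 further: 0% = DMSO wells and 100% = reporter-only cells lacking LRH-1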
NCOA1 inh = inhibits human SRC1 coactivator. Q15788. HEK293 GAL4-SRC1 luciferase reporter, luminescence. actives 0.12% (n = 360,000). inhibition, % at 3.6 µM;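 active means inhibition above the campaign mean plus 3 SD, with each screening campaign given its own cutoff, cut at about 60% in these data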;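 further: 0% = DMSO treated cells and 100% = gossypol at 36 µM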
COUP-TFII inh = inhibitors of human COUP-TFII (NR2F2); AID 686940; HEK293T NGFI-A luciferase reporter, luminescence; actives 0.7% (n = 370,000); inhibition, % at 8.6 µM; P24468;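 active means inhibition above a per-plate cutoff, mean inhibition of test wells between control levels plus 3 SD, cut at about 38% in these data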;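 further: cells cotransfected with COUP-TFII expression vector driving the NGFI-A reporter; 0% = median of COUP-TF2 test wells and 100% = reporter-only cells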
Target sequence (P24468 whole entry, looked up): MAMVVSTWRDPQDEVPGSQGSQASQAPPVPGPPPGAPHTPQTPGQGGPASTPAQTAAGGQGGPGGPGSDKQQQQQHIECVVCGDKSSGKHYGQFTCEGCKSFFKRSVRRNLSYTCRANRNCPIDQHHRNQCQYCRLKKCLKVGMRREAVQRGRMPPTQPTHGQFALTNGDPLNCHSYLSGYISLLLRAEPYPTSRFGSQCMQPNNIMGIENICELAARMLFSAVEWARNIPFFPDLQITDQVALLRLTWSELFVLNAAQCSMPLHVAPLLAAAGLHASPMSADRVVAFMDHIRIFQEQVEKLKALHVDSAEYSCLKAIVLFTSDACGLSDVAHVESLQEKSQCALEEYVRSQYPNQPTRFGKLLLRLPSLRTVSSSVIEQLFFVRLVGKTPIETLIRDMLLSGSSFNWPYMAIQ
Gal4-VP16 ctr = counter-screen for COUP-TFII antagonists: inhibitors of VP16 | HEK293 Gal4-VP16 luciferase reporter, luminescence | inhibition, % at 8.5 µM | AID 687007 | shares compounds with COUP-TFII inh | actives 25% (n = 2,500); in the data active means inhibition above about 13%
COUP-TFII conf = confirmation of human COUP-TFII (NR2F2) inhibitors; shares compounds with COUP-TFII inh; HEK293 NGFI-A luciferase reporter, luminescence; inhibition, % at 8.5 µM; actives 45% (n = 2,500); AID 687008;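 active means mean inhibition over three repeats above a set limit taken from the earlier primary screen, cut at about 38% in these data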;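 further: 100% = cells given the luciferase reporter alone without the COUP-TF2 vector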
The depositor's hits bear a star; nt = not tested or not shown; ! = a repeat was not active. Compounds with a hit are over-represented: about 0.84% of the library has one in this group of screens.

SMILES	SRC3 inh	SRC2 inh	NR5A2 inv ag	NCOA1 inh	COUP-TFII inh	Gal4-VP16 ctr	COUP-TFII conf
CCC(=O)N(C1=C(NC)C(=O)c2ccccc2C1=O)C(C)C	11	13	22	-13	8	nt	nt
CC(=O)Oc1ccccc1C(=O)C=Cc1cccc([N+](=O)[O-])c1	6	-17	27	-7	47*	-10	-3
C=CCN1[C@@H](CC(C)C)COc2cccc(N3CCCC3)c2S1(=O)=O	nt	18	nt	nt	-2	nt	nt
O=C(Cc1c[nH]c2ccccc12)Nc1ccc(Nc2cccnc2)cc1	nt	13	nt	nt	14	nt	nt
O=C(O)Cc1coc2cc3c(cc12)CCC3	-3	-6	-11	-6	-17	nt	nt
COc1ccc2cc3[n+](cc2c1OC)CCc1cc2c(cc1-3)OCO2	-26	-3	34	10	53*	14*!	54*!
Cc1cc(C)c(C#N)c(SCc2nnc(-c3ccccc3)o2)n1	79*	67*	87*	80*	81*	57*	92*
CCC[C@H]1[C@@H](N(C)Cc2cccs2)CC[C@@]23CCCN2C(=O)CCC[C@@H]13	nt	nt	nt	nt	6	nt	nt
Cc1ccc(Cn2cc(CN(C)S(=O)(=O)c3ccccc3Br)nn2)cc1	nt	-4	nt	nt	-2	nt	nt
CCCCCn1ccc(=N)cc1	9	16	-7	-7	37	nt	nt
COc1cccc(-c2nnc(SCc3cc(C)ccc3C)n2Cc2ccco2)c1	nt	18	nt	nt	41*	9	11
CCN(CC)S(=O)(=O)c1cccc(NC(=O)CNc2cccc(S(=O)(=O)N3CCCC3)c2)c1	26	23	44	3	64*	6	65*
CC1(C)CC(=O)N(CC(=O)N2CCN(c3cccc(Cl)c3Cl)CC2)c2ccccc2S1(=O)=O	nt	17	nt	nt	10	nt	nt
COC(=O)[C@]12CCCCC=C1N(Cc1ccc(OC)cc1)C(=O)[C@@H]2CC(=O)N1CCOCC1	nt	-5	nt	nt	-41	nt	nt
CCN(CC)S(=O)(=O)c1cccc(NC(=O)c2ccc(Br)cc2)c1	22	11	-6	-3	39*	-6	2
CCN(CC)c1ccc(NS(=O)(=O)c2cn(C)c(=O)n(C)c2=O)c(C)c1	-7	-20	15	-2	78*	-13	-7
Cc1nc2c(-c3ccc(F)cc3)cnn2c(N)c1-c1ccc(F)cc1	38	-31	28	1	47*	-89	18
N#Cc1ccccc1COc1ccc(/C=C/C(=O)O)cc1	14	69*	27	5	68*	63*	51*
COc1cccc(CN2C(=O)C(C)N(C(=O)c3c(F)cccc3F)c3ccccc32)c1 (centres undefined)	22	5	-6	8	50*	8	19
O=C(Nc1ccncc1)c1ccc(Cl)c(S(=O)(=O)N2CCCCC2)c1	8	14	36	20	61*	7	40*
CN(C)c1nc(-c2ccccn2)nnc1-c1ccccc1	11	18	32	-11	-29	nt	nt
O=C(COC(=O)CCc1c[nH]c2ccccc12)Nc1ccccc1	7	-8	-3	-6	63*	2	4
CCn1c2ccccc2c2cc(NC(=O)COC(=O)c3cccc(OC)c3)ccc21	nt	10	nt	nt	-6	nt	nt
S=C(NN=C(c1ccccc1)c1ccccn1)N(Cc1ccccn1)Cc1ccccn1	71*	23	70	66*	54*	3	45*
O=C(Nc1ccccc1)c1ccc(CN2CCc3ccccc3C2)cc1	-16	-13	5	-1	35	nt	nt
SMILES	SRC3 inh	SRC2 inh	NR5A2 inv ag	NCOA1 inh	COUP-TFII inh	Gal4-VP16 ctr	COUP-TFII conf
OC(c1ccc(F)cc1)c1nc(-c2ccncc2)cs1 (centres undefined)	23	-13	17	16	42*	-1	23
CC(=O)N1CCc2cc(S(=O)(=O)NC3CCN(C(=O)OCc4ccccc4)CC3)ccc21	nt	18	nt	nt	61*	-11	20
c1ccc2c(c1)[nH]c1c(N3CCCC3)ncnc12	7	-18	33	17	44*	-3	23
COc1cccc(C(=O)N[C@H](C(=O)N2CCC[C@H]2C(=O)NC2CCCC2)c2ccccc2)c1	nt	4	nt	nt	-14	nt	nt
CCCOc1ccc(C2NC(=O)NC2=O)cc1 (centres undefined)	1	-14	19	-21	8	nt	nt
COc1ccc(NC(=S)c2ccc3ccccc3n2)cc1	-34	nt	-16	-45	nt	nt	nt
Cc1nn(C)c(C)c1/C=C/C(=O)c1ccc(Cl)cc1Cl	23	-12	33	9	47*	-9	38*
O=C(CSc1ncnc2ccccc12)Nc1ccc2c(c1)OCCO2	-3	12	-7	-14	-16	nt	nt
Cc1ccc(N/C(N)=N/c2nc(C)cc(C)n2)cc1	36	-1	7	-4	3	nt	nt
Cc1sc2ncnc(N3CCC(C(=O)NNC(=O)c4ccc(Cl)cc4)CC3)c2c1C	-2	26	0	-7	24	nt	nt
Nc1cc(S(=O)(=O)N2CCCCC2)ccc1N1CCOCC1	12	9	12	0	15	nt	nt
COc1ccc(-c2csc(NC(=O)C3CCN(C(=O)c4ccc(F)cc4)CC3)n2)cc1OC	2	15	12	-6	55*	8	21
C=CCn1c(SCc2ccc(C(=O)Nc3nccs3)cc2)nnc1-c1ccc(C)c(Cl)c1	19	22	0	-4	40*	-12	21
O=S1(=O)CC(N2CCN(Cc3ccccc3F)CC2)CN1Cc1cn(Cc2ccc(C(F)(F)F)cc2)nn1 (centres undefined)	nt	16	16	nt	60*	-6	14
COc1ccc2cc3cc(C(=O)Nc4ccc(F)cc4)sc3nc2c1	nt	nt	nt	nt	-9	nt	nt
O=C(Nc1cc(Cl)ccc1F)C1CCCN(c2nnc(-n3cccc3)s2)C1 (centres undefined)	nt	-12	nt	nt	-9	nt	nt
Oc1ccc(CCNc2ncnc3ccc(Cl)cc23)cc1	58	37	47	64*	80*	7	64*
COc1ccccc1C1c2c(ncn(-c3ccccc3)c2=N)Oc2ccc3ccccc3c21 (centres undefined)	nt	nt	nt	nt	10	nt	nt
O=C(Nc1ccc(Cc2ccncc2)cc1)c1ccc(S(=O)(=O)N2CCCC2)cc1	26	13	27	22	69*	11	52*
CN1C/C(=C\c2ccc(N3CCOCC3)cc2)C(=O)/C(=C/c2ccc(N3CCOCC3)cc2)C1	18	11	9	13	10	nt	nt
N/C(=N\OC(=O)c1ccc2ccccc2c1)c1ccccn1	-11	38	-1	-47	45*	-174	-63

High-throughput results as filed in PubChem BioAssay.
